# Earlier results as cited in PubChem BioAssay AID977610 (Shanghai Institute of Organic Chemistry, 2013).
# Screen size: about 3,600 compounds; about 3,600 (100%) were called active. The limit is not given here; nearly all actives have Ki up to about 18000 µM. So high a share suggests a set chosen from earlier hits. Some of the results follow. Numbered stars: 1 amine (or outer) side, 2 acyl side, 3 side chain; on linkers, the order of the positions; unused ones are H or OH. Square brackets hold non-standard residues; d marks the D form. Peptide text beside a SMILES is read from it. LeuΨ(S-CHOHCH2)Ala = CC(C)C[C@H](N[*:1])[C@@H](O)C[C@@H](C)C(=O)[*:2]; Orn(CH(NH2)2) = NC(N)NCCC[C@H](N)C(=O)O; Sta = CC(C)C[C@H](N)[C@@H](O)CC(=O)O
# Test: PubChem AID 977610
# Details: PDB protein-ligand complexes, literature Ki
smiles,measurement,setting,value
O=[N+]([O-])c1cccc2ncccc12,Ki,"protein: PDE10A2, PDB entry 4lm1",590 µM (active)
Nc1nc(N)c2cc(CNc3cc(Cl)ccc3Cl)cnc2n1,Ki,"protein: Dihydrofolate reductase(Q35S, N64F mutants), PDB entry 3oaf",0.0016 µM (active)
same,Ki,"protein: human Dihydrofolate reductase, DHFR, PDB entry 4g95",0.0244 µM (active)
CC[C@H](C)[C@H](NC(=O)[C@H](CCC(=O)O)NC(=O)[C@H](CCC(=O)O)NC(=O)[C@@H](NC(=O)[C@@H](N)CCCCN)[C@@H](C)O)C(=O)N[C@@H](CO)C(=O)N[C@@H](CCC(=O)O)C(=O)N[C@H](C(=O)N[C@@H](CC(N)=O)C(=O)N[C@@H](CC(C)C)[C@@H](O)CC(=O)N[C@H](C(=O)N[C@@H](C)C(=O)N[C@@H](CCC(=O)O)C(=O)N[C@@H](Cc1ccccc1)C(=O)O)C(C)C)C(C)C (H-KTEEISEVN[Sta]VAEF-OH),Ki,"protein: Memapsin 2(?-secretase 1), PDB entry 1xn3",0.04 µM (active)
CC[C@H](C)[C@H](NC(=O)[C@H](CO)NC(=O)[C@H](CCCCNC(C)=O)NC(=O)[C@H](Cc1ccccc1)NC(=O)[C@@H](NC(=O)[C@H](CCC(=O)O)NC(=O)[C@H](Cc1ccc(O)cc1)NC(=O)[C@@H](NC(=O)[C@@H](N)CCCNC(N)N)[C@@H](C)O)[C@@H](C)O)C(=O)N[C@@H](CCSC)C(=O)N[C@@H](CCCCN)C(=O)N[C@@H](CCCCN)C(=O)N[C@@H](CO)C(=O)O (H-[Orn(CH(NH2)2)]TYETFK(Ac)SIMKKS-OH),Ki,"protein: Bromodomain-containing protein 4, PDB entry 2lsp",274 µM (active)
CC(C)C[C@H](NC(=O)[C@H](CC(N)=O)NC(=O)[C@@H](NC(=O)[C@H](CCC(=O)O)NC(=O)[C@H](CO)NC(=O)[C@H](Cc1c[nH]c2ccccc12)NC(=O)[C@@H](N)Cc1c[nH]c2ccccc12)C(C)C)[C@@H](O)C[C@@H](C)C(=O)N[C@@H](C)C(=O)N[C@@H](CCC(=O)O)C(=O)N[C@@H](Cc1ccccc1)C(=O)O (H-WWSEVN[LeuΨ(S-CHOHCH2)Ala]AEF-OH),Ki,"protein: Memapsin 2(?-secretase 1), PDB entry 1xn2",3e-05 µM (active)
O=c1ccn([C@H]2C[C@H](O)[C@@H](CNC(c3ccccc3)(c3ccccc3)c3ccccc3)O2)c(=O)[nH]1,Ki,"protein: Deoxyuridine 5'-triphosphate nucleotidohydrolase, putative, PDB entry 3t60",0.2 µM (active)
CN(C[C@H]1O[C@@H](n2ccc(=O)[nH]c2=O)C[C@@H]1O)C(c1ccccc1)c1ccccc1,Ki,"protein: Deoxyuridine 5'-triphosphate nucleotidohydrolase, putative, PDB entry 3t70",0.5 µM (active)
Cn1ccnc1[C@@H](NC[C@H]1O[C@@H](n2ccc(=O)[nH]c2=O)C[C@@H]1O)c1ccccc1,Ki,"protein: Deoxyuridine 5'-triphosphate nucleotidohydrolase, putative, PDB entry 3t6y",3 µM (active)
O=c1ccn([C@H]2C[C@H](O)[C@@H](CNC(c3ccccc3)c3ccccc3)O2)c(=O)[nH]1,Ki,"protein: Deoxyuridine 5'-triphosphate nucleotidohydrolase, putative, PDB entry 3t64",0.2 µM (active)
COC(=O)N[C@H](C(=O)N/[N+](=C\c1ccc(-c2ccsc2)cc1)CCC[C@@]1(O)Cc2ccc(cc2)CC/C=C\NC(=O)[C@H](C(C)C)NC1=O)C(C)(C)C,Ki,"protein: HIV-1 protease, PDB entry 4cpw",0.0315 µM (active)
COC(=O)N[C@H](C(=O)N/[N+](=C\c1ccc(C2=CCSC2)cc1)CCC[C@@]1(O)Cc2ccc(cc2)C/C=C\CNC(=O)[C@H](C(C)C)NC1=O)C(C)(C)C,Ki,"protein: HIV-1 protease, PDB entry 4cpu",0.0295 µM (active)
CC(C)CN(C[C@@H](O)[C@H](Cc1ccccc1)NC(=O)O[C@H]1CO[C@H]2OCC[C@H]21)S(=O)(=O)c1ccc(C(N)=O)cc1,Ki,"protein: Protease, PDB entry 4i8z",8.9e-06 µM (active)
CCOP(=O)(COc1ccc(C[C@H](NC(=O)O[C@H]2CO[C@H]3OCC[C@H]32)[C@H](O)CN(CC(C)C)S(=O)(=O)c2ccc(OC)cc2)cc1)OCC,Ki,"protein: HIV-1 Protease, PR1 E35EE (VPR1), PDB entry 4m8y",0.00011 µM (active)
same,Ki,"protein: HIV-1 Protease, PR2 (VPR2), PDB entry 4m8x",6.3e-05 µM (active)
CC(C)CN(C[C@@H](O)[C@H](Cc1ccccc1)N[C@@H](O)O[C@H]1CO[C@H]2OCC[C@H]21)S(=O)(=O)c1ccc(C(=O)O)cc1,Ki,"protein: Protease, PDB entry 4i8w",1.27e-05 µM (active)
NC1NC(=O)c2[nH]cc(CN3C[C@H](CO)[C@@H](O)C3)c2N1 (stereo partly drawn),Ki,"protein: Purine nucleoside phosphorylase (W16Y, W94Y, W178Y, H257W mutation), PDB entry 4eb8",0.000151 µM (active)
NC1N[C@@](c2cccc(-c3cncnc3)c2)(c2ccnc(C(F)F)c2)c2cccc(F)c21 (stereo partly drawn),Ki,"protein: BETA-SECRETASE 1, PDB entry 4b05",0.0261 µM (active)
CCC(CC)O[C@@H]1C=C(C(=O)O)C[C@H](NC(N)N)[C@H]1NC(C)=O,Ki,"protein: Neuraminidase, PDB entry 4ks2",0.00046 µM (active)
CCC(CC)O[C@@H]1CC(C(=O)O)=C[C@H](N)[C@H]1NC(C)=O,Ki,"protein: Neuraminidase, PDB entry 4ks1",0.0015 µM (active)
Cc1onc(-c2ccccc2Cl)c1C(=O)NCC(=O)O,Ki,"protein: AmpC beta-lactamase, PDB entry 4kz5",10000 µM (active)
C[C@@H](O)c1nc2cnc3[nH]ccc3c2n1C1CCC(C#N)CC1 (stereo partly drawn),Ki,"protein: Tyrosine-protein kinase JAK1, PDB entry 4ivb",0.0019 µM (active)
same,Ki,"protein: Tyrosine-protein kinase JAK2, PDB entry 4iva",0.0684 µM (active)
C[C@@H](O)c1nc2cnc3[nH]ccc3c2n1C1CCC(CC#N)CC1 (stereo partly drawn),Ki,"protein: Tyrosine-protein kinase JAK1, PDB entry 4ivc",0.0001 µM (active)
COc1ccc(C2CCCC3N=C(Nc4ccc(N5CCN(C)CC5)cc4)NN32)cc1 (stereo not drawn),Ki,"protein: Tyrosine-protein kinase JAK2, PDB entry 4jia",0.0006 µM (active)
CC(=O)N[C@H]1[C@H]([C@H](O)[C@H](O)CO)OC(C(=O)O)C[C@@H]1NC(N)N (stereo partly drawn),Ki,"protein: Human Sialidase Neu2, PDB entry 2f0z",17 µM (active)
CC(=O)N[C@H]1[C@H]([C@H](O)[C@H](O)CO)O[C@@H](C(=O)O)C[C@@H]1N=C(N)N,Ki,"protein: Neuraminidase from the B-Lyon-CHU-15.216-2011 virus, PDB entry 4cpz",0.0209 µM (active)
CC(=O)N[C@H]1[C@H]([C@H](O)[C@H](O)CO)OC(C(=O)O)C[C@@H]1O (stereo partly drawn),Ki,"protein: Trypanosoma cruzi trans-sialidase, PDB entry 1ms0",1230 µM (active)
same,Ki,"protein: human cytosolic sialidase Neu2, PDB entry 1vcu",140 µM (active)
CCC(CC)(NC(=O)C(C)C)C(=O)N[C@@H](CCCNC(N)N)C(=O)NC1(C(=O)NC(c2ccc(F)cc2)c2ccc(F)cc2)CCCC1,Ki,"protein: WD repeat-containing protein 5, PDB entry 4gm8",0.001 µM (active)
CCC(CC)(NC(=O)C(C)C)C(=O)N[C@@H](CCCNC(N)N)C(=O)NC1(C(=O)NC(c2ccccc2)c2ccccc2)CCCC1,Ki,"protein: WD repeat-containing protein 5, PDB entry 4gm3",0.001 µM (active)
C[C@](COC(=O)CCCCC(=O)O)([C@@H](NCCC=O)C(=O)O)S(=O)O,Ki,"protein: SHV-1 beta-lactamase, PDB entry 4mbf",1.7 µM (active)
C[C@H](C(=O)O)c1ccc2c(c1)[nH]c1ccc(Cl)cc12,Ki,"protein: E. coli sliding clamp, DNA polymerase III subunit beta, PDB entry 4mjr",283 µM (active)
